Test results taken from the supplement of paper PMC6555819.

Assays:
Assay in all cases: PBM binding z-score (relative to random genomic background probes); higher = stronger binding; sequences stand for … in GC…GCGATTGACAGCGTAGAATGAAGG
[1] = test system: RARb homodimer (NR concentration 270 nM)
In short: (§1)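 Regression normalization was applied to scanned fluorescence from custom Agilent 4×180K protein-binding microarrays. Before scanning, arrays were incubated 1 h with ligand-free nuclear receptor dimers, and binding was detected with antibodies against each partner (one per run). Binding z-scores use the random background probes as reference.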

[2] = test system: RARg:RXRa (NR concentration 270 nM, RXRa partner concentration 90 nM)
In short: as §1

[3] = test system: RARg homodimer (NR concentration 270 nM)
In short: as §1

[4] = test system: RXRa DBDmut IVT, anti-RXR (DBD mutation: RXRa K156A/R161A, NR concentration 90 nM)
In short: as §1

[5] = test system: RXRa homodimer (NR concentration 180 nM)
In short: as §1

[6] = test system: THRa:RXRa (NR concentration 90 nM, RXRa partner concentration 90 nM)
In short: as §1

[7] = test system: THRa homodimer (NR concentration 90 nM)
In short: as §1

[8] = test system: VDR homodimer (NR concentration 270 nM)
In short: as §1

Sequence	PBM binding z-score [1]	PBM binding z-score [2]	PBM binding z-score [3]	PBM binding z-score [4]	PBM binding z-score [5]	PBM binding z-score [6]	PBM binding z-score [7]	PBM binding z-score [8]
GCATATAGGTAATACAAGGTGAGAGTCCGATTGT	0.849	0.265	0.368	0.552	0.4	3.98	0.807	0.0557
AGAACGAGGGCAATGAGTTGATGGCACGGGTGGC	1.11	0.928	1.54	1.36	0.636	0.857	-0.205	2.62
ATATGTAGGTTACATCCGGGTCATTCGGGCTATG	2.99	3.7	2.26	1.22	3.01	3.69	2.36	3.19
TCTGCTAGGTCGGTTGGTCAGCTAACGAGCTGCC	0.194	0.057	0.0646	-0.000892	-0.389	-0.409	-0.643	-0.816
CCAGACGGGTGAGAAGGTAACTCAGCCTCGATTA	-0.188	0.0516	0.0574	-0.845	0.0255	-0.158	-0.508	-0.29
AGAATGAGGTTACCAAACATCAGGGAAACGCTTG	0.501	1.92	1.75	1.15	2.56	2.59	0.726	0.159
TCTATTAGTCGAAGGGCAACCGACGAGTCCGTTT	1.15	0.394	0.638	1.56	0.534	0.187	-0.0492	1.35
CGTCCAAGGTCAATGCTGGGTCAGTGAAAGCATT	4.74	7.34	6.47	3.12	4.97	4.28	2.52	2.62
AGAACGAGGGCAACGAGTTGATAGCACGGGTGGC	0.919	1.41	1.74	1.76	0.952	0.99	-0.357	2.5
TTACCAAGGTGAAGGTCGTAGATCCCTCTGTAGA	1.43	1.13	1.04	-0.566	1.66	2.19	0.633	0.348
TCTTGTAGATCGGCAGGTTAAGAAAGCTGGCCAA	0.124	-0.0429	-0.399	0.729	0.269	0.308	-0.309	-0.0576
CCTGCTAGGTCAACGGTCAGCTAAAGCAGCTCGC	3.72	4.6	5.11	2.02	3.13	2.79	0.878	0.529
CCTGCTAGGTCCATGGTCAGCTAAAGCAGCTCGC	0.248	-0.442	-0.195	1.19	-0.603	-0.287	-0.629	0.0229
CAGACTAGGTCACAGAGGTCAAAGTCCGTGCGTA	5.42	7.17	7.46	3.41	7.88	4.6	2.91	7.08
GGAACGAGGGCAAAATTGATAGCATCTGTCGACG	0.53	0.822	1.08	2.03	0.69	0.648	-0.431	0.356
GGAACGAGGGGAAAGTTGATAGCATCTGTCGACG	0.0344	0.0991	0.188	0.287	0.258	0.0347	-0.259	-0.402
TCTAGCAGGCCACAGGGTCACTCAAGAGGTACGG	3.28	3.5	2.75	0.4	3.39	2.94	1.16	2.07
CCTACTGGGCCACCAGGTCATTGATATCAACGTT	2.62	2.19	2	-0.211	1.43	2.94	2.63	1.77
CGAACTAGGTCATCCAGGACAGTAAATACATTGA	2.98	4.05	4.72	2.51	2.89	3.58	2.2	2.45
AATACAGGGTCACAAGGCCAGAGTAGGTACGAAT	3.8	6.03	5.53	3.06	6.78	3.86	1.78	2.64
CCTGCTAGGTCGTGGTCAGCTAATCTACAGTATG	1.21	0.958	1.4	0.759	0.607	0.876	0.18	-0.0912
CAAACTAGGTCACAGAGGTCAAATTCCGTGCGTA	5.28	7.51	7.97	3.34	8.2	4.68	3.09	6.96
TATAGCAGGCCAGAGGGTCACTCAAGAGGTACGG	2.58	2.61	2.09	-1	2.67	1.76	-0.288	0.651

Sequence	PBM binding z-score [1]	PBM binding z-score [2]	PBM binding z-score [3]	PBM binding z-score [4]	PBM binding z-score [5]	PBM binding z-score [6]	PBM binding z-score [7]	PBM binding z-score [8]
CCTAGTGGGCCATCAGGTCATTGATATCAACGTT	2.68	2.11	1.92	0.53	1.45	3.13	2.59	1.43
ATATGTTGGTTATCGGGTCATTCAGTTTGCGCAT	2.89	2.24	1.97	1.61	2.56	3.26	3.07	4
ACTTACGGATCAACGAGGTTATAGCACGCGTATA	0.98	0.642	0.684	0.778	1.46	1.83	0.943	1.39
CATATTAGTTGACCATAAGGGCAACCGAAGCTCG	2.07	1.61	1.37	0.612	0.942	1.95	1.35	1.14
GATACAGGGTCAGCTAGAGGACAGAGTATGGAAA	3.71	6.86	4.97	1.16	4.03	3.79	1.05	0.873
GCGACTGGAGCAAAGCAGGTTACCATAAGGTTGG	0.0117	-0.319	-0.395	-0.723	0.0642	1.75	-0.495	-0.492
GCTGGTAGGTCAGGTTGGTCAGCTAACGGGTACG	2.87	2.48	3.76	0.0797	1.23	1.12	0.417	0.965
ATCTCTAGGTAAAGATAGTTCTGTGAATGCAAAT	-0.0245	0.131	0.453	0.28	0.154	0.478	0.132	0.175
ACTATTAGTTGAGACAAGGGCAACCGATAGGTTG	1.01	0.568	0.799	0.0242	0.407	1.96	-0.191	0.496
TAGCCTAGGACATGGGCCAGTATACCACGCGAAC	-0.0727	-0.00552	0.0243	-0.981	-0.0222	0.476	0.11	-0.526
ATCTCTAGGTAAAAGTTCAGTGTATCCCGAGGAT	2.33	1.84	2.05	1.12	1.49	1.43	0.678	2.3
TAGCCTAGGTCATGGGGCAGTATACCACGCGAAC	2.71	4.3	4.2	0.354	3.61	3.23	1.44	0.585
TCTCGGAGGACACGATGGTCAGAGCTTTCCAGAG	0.682	0.274	1.24	0.266	0.00404	1.05	0.363	-0.307
CCTACTGGGCCGAAAAGGTCATTGATGCCGATAA	4.31	4.56	3.89	0.386	4.95	3	0.639	2.13
TCGAGTAGATTACCAATGGGGCATTCAGCTTTCT	-0.458	-0.531	-0.494	0.278	-0.304	-0.599	-0.825	-0.571
GGAACGACGGCAAGTTGATAGCAGAGTTTGATGG	-0.7	-0.136	-0.0502	-0.124	-0.0735	-0.769	-1.02	-0.205
ATATGTAGGTTATCGGGTTATTCAGTTTGCGCAT	1.48	1.3	1.01	1.14	1.6	1.78	1.58	2.11
TCTGCTAGGTCAGTAGGTCAGCTAACGAGCTGCC	3.94	4.77	4.67	0.677	2.36	1.93	0.157	-0.0493
CCTACTGGGCCACGAAAGCTCATTGATTCAGTGA	-0.538	-0.286	0.00415	-0.605	-0.6	-0.523	-0.958	-0.935
GTACTAAGGTGAATAGGTCGTTGATGAGTAGGCG	2.3	3.3	1.84	0.451	2.22	3.11	1.66	0.722
CCGACTGGGGCACAAAGGTTACCATACCATCCGG	2.64	2.34	1.92	-0.678	2.52	1.51	0.0239	0.375
CCGACTTGGGCAGAAAGGTTACCATACCATCCGG	1.52	0.806	0.702	-0.476	1.3	0.651	-0.379	-0.411
GTACCAAGGTGAATAGGGCGTTGATGAGTAGGCG	1.21	1.13	0.952	-0.247	0.599	1.36	0.767	0.221

Sequence	PBM binding z-score [1]	PBM binding z-score [2]	PBM binding z-score [3]	PBM binding z-score [4]	PBM binding z-score [5]	PBM binding z-score [6]	PBM binding z-score [7]	PBM binding z-score [8]
GCTCCTAGGTCAACTGATGGTCAGCTAAAGCTCG	3.8	5.76	5.88	2.02	3.77	3.15	1.7	0.601
GCTGCTAGGTCAGTTTGGTCAGCTAACGGGTACG	2.43	2.29	3.29	0.863	0.8	1.36	0.147	0.564
CCGACTGGGCCACGAAAGGTCATTGATTCAGTGA	4.83	4.59	4.35	0.758	4.99	3.87	0.668	1.78
TCATATAGGTAAACAGGTTAAAGTCCGTAAGTTA	1.19	1.04	0.666	1.85	1.62	1.26	0.613	1.01
CCTTACGGGTCAAGGTTTTAGCACGGGTGGTACG	3.11	4.62	4.4	0.499	5.16	2.51	0.113	0.742
AGAATGAGGTTATTAAGATCAGGGATTTGCGGTC	0.902	1.19	1.05	1.96	1.76	2.29	0.681	1.2
TGAATGAGGTTATAAGCTCAGGGAACGTTGCAAA	-0.162	1.1	0.731	0.518	1.91	1.67	0.118	0.00669
TCGCGTAGGTTAGGGGCATTCAGAATGGCGTCGA	0.811	0.412	0.26	0.518	0.821	0.842	0.102	0.649
CGTCCAAGGTCAGCCGGTCAGTGAAAGCGACGTG	4.5	5.54	6.43	2.56	3.93	3.58	1.93	0.973
GGAACGAGGGCATTCGAGTTGGTAGCATGGCGAT	0.543	0.787	0.965	2.93	0.508	1.87	-0.702	2.2
TAGCCTAGGTCCGATCGGGCCAGTATACGCTATA	-0.854	-0.722	-0.738	-0.969	-0.677	0.334	-0.898	-0.952
CCTACTGCGCCAAGGTCATTGATCAGTCAAAGCA	3.46	3.72	2.98	2.48	3.42	3.54	3.12	4.13
CCAGACAGGTGAGAAGGTAACTGAGCCTCGATTA	0.357	0.527	0.335	-0.107	0.0427	0.121	-0.33	-0.0729
AGTGAAAGTTCATCTAGGTAACGTAAGATATGCT	3.66	5.08	5.81	4.66	4.44	3	0.263	5.43
TCTTGTAGATCAAAGGATAAGAAAGCCGAAGCCT	-1.11	-0.0685	-0.196	0.579	0.0933	-0.444	-0.847	-0.298
CCTTACGGGTCACTGTCAGGTTATAGCATTTGGA	3.14	5.51	4.38	1.75	4.49	3.83	0.905	1.41
TGATATAGGTAAACAGGTGAAAGTCCGTAAGTTA	0.629	0.44	0.407	-0.121	0.613	0.68	0.366	0.301
CCTACTGGGCCACGGAAGGTCATTGATTCAGTGA	3.78	2.93	2.38	-0.515	2.57	3.67	0.727	1.2
CCAGACAGGTAAAAGGTAACTCAGTCTGGTACGC	0.19	0.33	0.29	-0.178	1.09	0.372	-0.238	0.202
CTCGAAAGGTCGGTTGAGGTGAGAATACGGATAA	2.21	3	3.18	0.839	2.33	4.84	1.13	0.742
TTACCAAGGTGTAGGTCGTTGATCCCTCTGTAGA	0.426	0.051	-0.436	-0.0196	0.497	0.442	0.121	0.0922
CGAACTAGGTGATCCAGGACAGTGAATACATTGA	0.12	0.151	0.467	0.07	0.363	1.38	0.934	0.0681
